Laboratory results reported in article PMC4336329 (PLoS ONE, 2015).
Screen size: about 310,000 compounds; about 14,000 (4.5%) showed an effect of 50% or more. Effects have a minus sign here. This excerpt belongs to a sample that is enriched for strong results.

Target: human ether-à-go-go-related gene (hERG) potassium channel (human, UniProt Q12809)
Experiment: primary screen, population patch clamp on CHO cells stably expressing hERG; higher = less effect of the substance
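Further: peak tail current of the secondary pulse compared with the same well before compound.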

Sequence of human ether-à-go-go-related gene (hERG) potassium channel (Q12809 whole entry, looked up): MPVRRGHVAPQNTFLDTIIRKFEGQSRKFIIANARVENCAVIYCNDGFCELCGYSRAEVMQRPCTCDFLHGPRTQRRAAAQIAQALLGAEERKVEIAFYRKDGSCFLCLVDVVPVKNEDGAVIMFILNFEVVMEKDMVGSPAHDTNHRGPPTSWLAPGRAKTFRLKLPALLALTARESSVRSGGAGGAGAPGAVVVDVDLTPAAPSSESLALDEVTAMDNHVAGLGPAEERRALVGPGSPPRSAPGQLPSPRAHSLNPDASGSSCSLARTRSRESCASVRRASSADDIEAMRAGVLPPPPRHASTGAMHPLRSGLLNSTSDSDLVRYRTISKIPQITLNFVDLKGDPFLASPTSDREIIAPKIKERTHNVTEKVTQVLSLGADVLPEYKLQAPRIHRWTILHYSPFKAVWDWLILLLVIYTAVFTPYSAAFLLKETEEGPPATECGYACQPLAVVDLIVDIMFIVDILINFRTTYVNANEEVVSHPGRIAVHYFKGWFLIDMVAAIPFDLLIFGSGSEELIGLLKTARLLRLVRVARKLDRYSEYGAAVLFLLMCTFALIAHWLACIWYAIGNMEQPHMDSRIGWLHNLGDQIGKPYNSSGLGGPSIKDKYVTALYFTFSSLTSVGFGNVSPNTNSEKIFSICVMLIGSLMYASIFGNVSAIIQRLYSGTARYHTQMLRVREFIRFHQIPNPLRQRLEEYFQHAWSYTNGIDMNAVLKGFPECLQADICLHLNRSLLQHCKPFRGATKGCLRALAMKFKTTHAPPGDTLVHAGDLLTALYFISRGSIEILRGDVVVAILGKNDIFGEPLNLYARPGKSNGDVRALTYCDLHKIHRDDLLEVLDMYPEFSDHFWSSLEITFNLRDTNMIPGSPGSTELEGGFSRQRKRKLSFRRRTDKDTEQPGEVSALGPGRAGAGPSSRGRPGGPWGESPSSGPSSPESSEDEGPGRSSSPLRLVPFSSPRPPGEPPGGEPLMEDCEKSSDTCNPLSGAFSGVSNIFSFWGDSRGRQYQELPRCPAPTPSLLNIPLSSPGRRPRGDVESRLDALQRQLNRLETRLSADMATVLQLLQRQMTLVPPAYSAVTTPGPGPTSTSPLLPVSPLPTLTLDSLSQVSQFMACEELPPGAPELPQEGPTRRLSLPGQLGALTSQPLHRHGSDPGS

In order of rising “hERG current change (%, negative = inhibition) at 10uM” value:
1. COc1ccc(C(=O)Nc2ccccc2)cc1NC(=O)c1cccs1  -74%
2. CCCCCn1c(=O)c(C(=O)OCC)c(Cl)c2ccccc21  -73.8%
3. O=C(NC1CCCN(C2Cc3ccccc3C2)C1)c1ccc(F)cc1Cl (stereo not drawn)  -71.1%
4. O=C(CNC(=O)c1ccc(OC(F)F)cc1)Nc1cccc(S(=O)(=O)N2CCCC2)c1  -70.3%
5. Cc1cccc(C)c1OCc1cc(C(=O)N2CCN(C3CCCC3)CC2)no1  -67.9%
6. C#Cc1cccc(C(=O)NC2CCCN(C3Cc4ccccc4C3)C2)c1 (stereo not drawn)  -64.4%
7. CCCCCn1c(=O)c(C(=O)OCC)c(O)c2ccccc21  -64%
8. Cc1ccc(-c2noc(CCC(=O)NCC3CCN(Cc4cccc(C)c4)CC3)n2)cc1  -63.8%
9. CN1CCN(S(=O)(=O)c2ccc(N(C)Cc3ccc(OC(F)F)cc3)c([N+](=O)[O-])c2)CC1  -60.8%
10. CC(O/N=C/c1ccc(OC(F)F)cc1)C(=O)Nc1cccc(S(=O)(=O)N2CCOCC2)c1 (stereo not drawn)  -60.5%
11. COc1ccc(-c2noc(CCC(=O)NCC3CCN(Cc4cccc(C)c4)CC3)n2)cc1  -60.3%
12. COc1ccc([N+](=O)[O-])cc1N/C(=N/S(=O)(=O)c1ccccc1)c1ccccc1  -57.8%
13. COc1ccc(C(=O)Nc2ccccc2)cc1NC(=O)c1ccc([N+](=O)[O-])cc1  -56.8%
14. O=C(Nc1ccccc1)c1cccc(S(=O)(=O)Oc2ccc([N+](=O)[O-])cc2)c1  -56.4%
15. O=C(c1cc(COc2c(F)cccc2F)on1)N1CCN(C2CCCCC2)CC1  -52%
16. CN1CCN(S(=O)(=O)c2ccc(Nc3ccc(F)cc3)c([N+](=O)[O-])c2)CC1  -51.3%
17. Cc1ccc(-c2noc(CCC(=O)NCCN3CCN(Cc4ccccc4)CC3)n2)cc1  -49%
18. CCC1CCCCN1CCCNC(=O)CSc1nc2nc(C)c(Cc3ccc(C)cc3)c(C)n2n1 (stereo not drawn)  -47.8%
19. COc1ccc(-c2noc(CCC(=O)NC3CCN(Cc4ccccc4)CC3)n2)cc1  -45.7%
20. COc1cccc(C(=O)NC2CCCN(C3Cc4ccccc4C3)C2)c1OC (stereo not drawn)  -41.7%
21. COc1ccc(C(=O)Nc2ccc(Nc3ccccc3)cc2)cc1[N+](=O)[O-]  -37%
22. CCN(C(=O)[C@@H]1CCCN1C(=O)c1cccs1)c1nc2cc(Cl)ccc2s1  -36%
23. COc1ccccc1N/C(=N/S(=O)(=O)c1ccc(Cl)cc1)c1ccccc1  -35.1%
24. CC(O/N=C/c1ccccc1OC(F)F)C(=O)Nc1cccc(S(=O)(=O)N2CCOCC2)c1 (stereo not drawn)  -33.9%
25. COc1ccccc1N/C(=N/S(=O)(=O)c1ccc(C)cc1)c1ccccc1  -31%
26. COc1cc(Nc2ccc(S(=O)(=O)N3CCN(C)CC3)cc2[N+](=O)[O-])cc(OC)c1  -28.6%
27. Cc1ccccc1NC(=O)c1cccc(S(=O)(=O)Oc2ccc([N+](=O)[O-])cc2)c1  -24.5%
28. CN1CCN(S(=O)(=O)c2ccc(Nc3cccc(Cl)c3)c([N+](=O)[O-])c2)CC1  -20.7%
29. CCOc1ccc(OCCC(=O)N2CCc3cc(OC)c(OC)cc3C2)cc1  -20.6%
30. Cc1cccc(C)c1OCc1cc(C(=O)N2CCN3CCCC3C2)no1 (stereo not drawn)  -19.5%
31. CC#CC(=O)NC1CCCN(C2Cc3ccccc3C2)C1 (stereo not drawn)  -18.7%
32. COc1ccc(C(=O)NCC(=O)OCC(=O)Nc2cccc(S(=O)(=O)N3CCCC3)c2)cc1  -15.8%
33. CC(C)(C)NC(=O)NC(=O)CSc1ccc(S(=O)(=O)N2CCCCC2)cn1  -13.5%
34. Cc1noc(NS(=O)(=O)c2ccc(N/C=C/C(=O)c3ccncc3)cc2)c1C  -13%
35. CCOC(=O)c1sc(SCC(=O)Nc2ccc(N(C)C)cc2)nc1N  -13%
36. Cc1cc(C(=O)CSc2nc3ccccc3[nH]2)c(C)n1CC1CCCO1 (stereo not drawn)  -12.5%
37. COc1ccc(OC)c(Nc2nc(NCc3ccco3)c3ccccc3n2)c1.Cl  -12.2%
38. O=C(COC(=O)CNC(=O)c1ccc(F)cc1)Nc1cccc(S(=O)(=O)N2CCCC2)c1  -12%
39. COCCCN1CC(=O)N2C(c3ccccc3)c3[nH]c4ccccc4c3C[C@H]2C1=O (stereo partly drawn)  -11.3%
40. CCCCCCCn1c(=O)c(C(=O)OC)c(N)c2ccccc21  -9%
41. NS(=O)(=O)c1ccc(NC(=O)COC(=O)CCC2CCCCC2)cc1  -5.65%
42. CN1CCN(S(=O)(=O)c2ccc(N(C)Cc3ccc(C(F)(F)F)cc3)c([N+](=O)[O-])c2)CC1  -5.45%
43. CSCC(=O)NC1CCCN(C2Cc3ccccc3C2)C1 (stereo not drawn)  -5.38%
44. N#Cc1ccsc1NC(=O)c1ccccn1  -4.67%
45. Cc1cc(C)c2nc(SCC(=O)NC(=O)c3cccn3C)cc(C)c2c1  -2.66%
46. NC(=O)c1ccsc1NC(=O)c1coc2ccccc2c1=O  -2.56%
47. Cc1cccc(/C=N/n2c(C)nnc2C)c1  -0.651%
48. COc1ccc(-c2noc(CCC(=O)NCCc3cccc(C)c3)n2)cc1  -0.562%
49. Cc1cccc(C)c1OCc1cc(C(=O)N2CCCCCCC2)no1  -0.442%
50. CN(C)Cc1c(-c2ccc(Cl)cc2)nc2ccccn12  0.0702%
51. CN1CCN(/N=C/c2c(O)n(Cc3ccc(F)cc3)c(=O)[nH]c2=O)CC1  0.78%
52. COc1ccc(N/C=C2\CCc3ccccc3C2=O)cc1  0.787%
53. CC(C)Sc1nnc(-c2c[nH]c3ccccc23)n1C  1.3%
54. CCC(C)c1ccc(NC(=S)N2CCCC2)cc1 (stereo not drawn)  1.86%
55. Cc1ccc(-c2noc(CCC(=O)NCC3CCCO3)n2)cc1 (stereo not drawn)  2%
56. CCCCn1c(=O)c(C(=O)OCC)c(O)c2ccccc21  2.18%
57. CCCCCCCCn1c(=O)c(C(=O)OC)c(N)c2ccccc21  3.02%
58. COc1cccc(NC(=O)CN(c2ccc3c(c2)OCO3)S(C)(=O)=O)c1  3.07%
59. Cc1nnc(SCC(N)=O)n1CC1CCCO1 (stereo not drawn)  3.55%
60. Nc1nonc1-n1nnc(C(=O)N/N=C/c2cccc(Cl)c2)c1-c1cccs1  3.81%
61. CCCn1c(SCC(=O)NC2CCCCC2)nnc1-c1ccncc1  4.24%
62. O=C(c1cc(COc2c(F)cccc2F)on1)N1CCCCCC1  4.46%
63. CC(=O)N1CCCN(C(=O)c2cc(COc3c(F)cccc3F)on2)CC1  6.58%
64. C=CCOc1ccc(CN(C)c2ccc(S(=O)(=O)N3CCN(C)CC3)cc2[N+](=O)[O-])cc1  6.82%
65. COC(=O)C1=C[C@@H](C(=O)OC)[C@@H]2C3=C(C(=O)[C@]2(C)NC(=O)c2ccccc2)[C@H](C)n2c(=O)n(-c4ccccc4)c(=O)n2[C@@H]3C1  7.6%
66. C[C@H]1CN=C(N(C)C)N1CC1CCCCC1  7.73%
67. COc1ccc(C(=O)Nc2cccc(NC(=O)c3cccs3)c2)cc1OC  8.5%
68. CNc1nnc(-c2ccc(N(C)C)cc2)s1  8.65%
69. COc1ccc([N+](=O)[O-])cc1NC(=O)Nc1ccccc1  10.3%
70. COc1ccc(-c2nn3c(-c4ccccn4)nnc3s2)cc1OC  10.6%
71. CCOC(=O)Cc1nc2cc(Cl)ccc2o1  10.7%
72. COc1ccc(C(=O)NCCCNC(=O)c2ccccn2)cc1  10.8%
73. O=C(NNC(=O)C12CC3CC(CC(C3)C1)C2)c1csc(N2CCOCC2)n1  11.3%
74. Fc1ccccc1-c1nc2c(s1)CCc1onc(-c3ccc(Br)cc3)c1-2  11.4%
75. O=C(CCSCc1ccc(Cl)cc1)NCCC1=CCCCC1  11.4%
76. CC(C)(C)c1ccc(C(=O)NCCCNC(=O)c2cccnc2)cc1  11.7%
77. COC(=O)c1c(NC(=O)C(C)C)sc2c1C(C(=O)OC)CC2 (stereo not drawn)  11.8%
78. Cc1ccc(C(=O)NCCN2CCNC2=O)cc1  12.9%
79. COc1ccc(C(C)=O)cc1COC(=O)c1cc(C)nc2ccccc12  13.6%
80. O=C1CN(C(=O)CSc2nc(-c3ccc(Cl)cc3)cs2)c2ccccc2N1  13.9%
81. Cc1cc(NC(=O)Nc2ccc(Cl)c(Cl)c2)n(-c2ccccc2)n1  13.9%
82. O=C(/C=C/c1ccc(OC(F)F)cc1)Nc1cccc(S(=O)(=O)N2CCOCC2)c1  14.2%
83. CCCCCCCCn1c(=O)c(C(=O)OCC)c(O)c2ccccc21  14.5%
84. O=C(Nc1ccc([N+](=O)[O-])cc1)c1nc[nH]c1C(=O)NC1CCCCC1  16.2%
85. O=C(O)c1ccc(NS(=O)(=O)c2cccc(C(=O)Nc3ccc([N+](=O)[O-])cc3)c2)cc1  18.8%
86. Cn1cnnc1SC(C(=O)Nc1cc(Cl)cc(Cl)c1)c1ccccc1 (stereo not drawn)  20.9%
87. O=C(NC1CC1)c1ccc(F)cc1Cl  21%
88. O=C(Nc1ccc2c(c1)OCO2)C(=O)c1c[nH]c2ccccc12  22.3%
89. S=C(NCCc1cnc[nH]1)NC1CCCC1  23.2%
90. COc1ccc(C(=O)Nc2ccc(NC(=O)c3cccs3)cc2)cc1Cl  27.5%
